IL1B secr inh: blocks inflammasome-driven IL-1 beta release; activity change, % at 57.5 µM; hit rate 4.7% among 360,000; THP-1 LPS/ATP IL-1B secretion, AlphaLISA, 16 h; stronger effect = lower value; AID 743279; in the data active means activity change below about -50%; inconclusive means mostly about -30% to -49%
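THP-1 cells pretreated 1 hr with compounds (up to 57.5 uM final), then stimulated with LPS (250 ng/mL final) plus ATP (1.25 mM final); secreted IL-1B measured by AlphaLISA after 16 hr, decreased signal indicating inhibition.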
KB-V1 cytotox: KB-V1 MDR subline cytotoxicity | KB-V1 MDR cells viability, CellTiter-Glo, 72 h | Potency, µM (doses to about 46.1 µM), usual class: cytotoxic | hit rate 3.4% among 400,000 | AID 1347076; further: potency means the concentration at half of the fitted maximal effect; nearly all actives have a fitted effect of over 60% in size
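Potencies derive from concentration-effect curves fitted to normalized luminescence (CellTiter-Glo) of KB-V1 cells treated for 72 h at 37 degrees C in phenol-red-free DMEM containing 10% FBS.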
HT1080NT lethal: kills 2HG-producing HT-1080-NT fibrosarcoma cells; HT-1080-NT fibrosarcoma viability, CellTiter-Glo ATP luminescence, 48 h; Potency, µM (top dose mostly 46.1 µM), without a hit: at the top dose activity, negative = less viability, usual class: cytotoxic; hit rate 1.6% among 360,000;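 further: NT is the 2HG producing partner of a matched IDH1 knockdown line; potency means the concentration at half of the fitted maximal effect; 0% = DMSO-treated cells and -100% = media-only wells without cells; nearly all actives have a fitted effect of over 55% in size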
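Read-out is CellTiter-Glo luminescence after 10 minutes at room temperature, following 48 hours' compound treatment of HT-1080-NT cells (750 cells/well, RPMI, 5% FBS, 37 degrees C).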
KB-3-1 cytotox: KB-3-1 parental cell cytotoxicity | KB-3-1 viability, CellTiter-Glo ATP luminescence, 72 h | Potency, µM (doses to about 46.1 µM), usual class: cytotoxic | hit rate 1.4% among 400,000; further: potency means the concentration at half of the fitted maximal effect; nearly all actives have a fitted effect of over 60% in size
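KB-3-1 cells, DMEM (no phenol red) + 10% FBS; compound by pin transfer, 72 h, 37 °C. Readout: CellTiter-Glo luminescence after 10 min. Data normalized, curve-fitted.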
HT1080 IDH1KD tx: kills HT-1080 cells with IDH1 knockdown | HT-1080 IDH1 knockdown viability, ATP luminescence, 48 h | Potency, µM (titrated, usually from 46.1 µM), without a hit: top-dose activity, negative = toxicity, actives largely listed as cytotoxic | hit rate 2% among 360,000;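 further: potency means the concentration at half of the fitted maximal effect; 0% = DMSO wells and -100% = cell-free medium wells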
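% activity derives from luminescence (CellTiter-Glo), normalised to DMSO and no-cell wells. HT-1080-IDH1KD cells, 750/well, had 48 h compound exposure at 37 °C.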
* = called active by the depositor; i = inactive; ? = inconclusive; . = no result given; [ ] = dose if it differs, or a comment. This is a sample that favours compounds with a hit; in the whole collection about 8.8% have one here. Unless noted, the call rests on the fitted dose curve; in most records, active means well fitted curve in the direction sought with a large enough effect; inconclusive means small, poorly fitted or top-dose-only effect, or another doubt; inactive means no such curve, though single readings can be large; an effect the other way counts as inactive or inconclusive. Unless noted, on the % scale 0 is the no-effect control and ±100 the full control effect.

SMILES	IL1B secr inh	KB-V1 cytotox	HT1080NT lethal	KB-3-1 cytotox	HT1080 IDH1KD tx
COc1cc(/C=C/C(=O)c2ccc3c(c2)OCCO3)cc(Br)c1OCC(=O)N(C)C	-104.1*	2.31µM*	4.61µM*	5.17µM*	3.66µM*
O=CNc1cc(-c2ccccc2)cn2c(-c3ccc(F)c(Cl)c3)cnc12	29.3	?	-11.5%	i	?
O=C(NCc1ccccn1)c1cc(-c2ccc(-c3ccccc3)cc2)nc2ccccc12	-0.6	i	?	i	?
CC[C@@H](C(=O)[C@@H](C)[C@@H](O)[C@H](C)CCc1ccc(C)c(O)c1C(=O)O)[C@H]1O[C@](CC)([C@H]2CC[C@](O)(CC)[C@H](C)O2)C[C@@H]1C	-91.6*	?	1.64µM*	?	6.51µM*
CCOC(=O)c1cccc(NC(=O)CC2Oc3ccccc3NC2=O)c1 (configuration not stated)	-0.4	i	-1.3%	i	-17.2%
Cc1nc2c(-c3ccc(F)cc3)cnn2c(N)c1-c1ccccc1	-73.4*	i	?	i	?
COc1ccc(CNCCCC(=O)Nc2c(Cl)ccc(C)c2Cl)cc1OC	-8.7	i	-0.9%	i	-5.2%
CCCCCCn1c(=O)n2n(c1=O)[C@@H]1CN(S(=O)(=O)c3ccc(C)cc3)C[C@]1(O)[C@@H](OC(=O)NCc1ccccc1)C2	-71.3*	i	?	?	-20.3%
CCC(NC(=O)c1cccc(Cn2nc(C)c([N+](=O)[O-])c2C)c1)c1ccc(C(C)C)cc1 (configuration not stated)	36.3	2.91µM*	-1.8%	i	-1.5%
CCN(C(=O)C(C)Sc1nnc(-c2ccncc2)n1C)C1CCCCC1 (configuration not stated)	-1.8	16.4µM*	-0.2%	i	0.3%
COc1cccc(CN(C(=O)Cc2c[nH]c3ccccc23)C(C(=O)NC2CCCCC2)c2ccc(C)o2)c1 (configuration not stated)	-67.8*	20.6µM*	-21.4%	?	?
O=[N+]([O-])c1cc(S(=O)(=O)C(F)(F)F)ccc1Sc1nc2ccccc2s1	-121.1*	?	23.1µM*	3.26µM*	?
CC(Oc1ccc(F)cc1)C(=O)NCC1(N(C)C)CCCCC1 (configuration not stated)	.	i	.	i	.
CCC(=O)Nc1ccc(SC#N)cc1C	-101.1*	?	?	i	7.94µM*
C=CCn1cccc(/C=C/C(=O)c2ccc(C(C)(C)C)cc2)c1=S	-106.5*	?	?	i	-18.7%
CC(C)OC(=O)/C(=C\c1ccccc1)NC(=O)c1ccccc1	-1.8	i	1.1%	i	-1.1%
COc1cc(C(=O)NCCCNc2nc3cc(C)cc(C)c3cc2C#N)cc(OC)c1OC	-9.0	5.8µM*	2.8%	?	0.5%
Cc1ccc(-c2ccc(=O)n(Cc3cccc(Br)c3)n2)cc1	-77.6*	16.4µM*	-22.0%	?	-12.1%
Cc1cc2ccc(C)c(C)c2nc1SCC(=O)c1cccs1	33.1	14.6µM*	?	?	?
CCOC(=O)c1csc(N)c1-c1ccc([N+](=O)[O-])cc1	-21.3	i	14.8%	i	1.3%
CC(C)(CN1CCCC1)NS(=O)(=O)c1ccc(Cl)cc1	-16.1	i	-1.2%	i	0.4%
CC(Oc1ccc2ccccc2c1)C(=O)NNC(=O)Nc1ccccc1F (configuration not stated)	-50.3*	i	7.1%	i	-5.9%
O=C(O)CCS(=O)(=O)c1cccc2cccnc12	-13.6	i	1.1%	i	0.3%
CCN(CC)CCOC(=O)c1ccc(NC(=O)CCCN2C(=O)S/C(=C/c3ccc(OC)cc3)C2=S)cc1	-69.0*	i	?	i	11.6µM*
O=c1[nH]c(/C=C/c2cccc3ccccc23)nc2ccccc12	23.0	i	8.3%	i	3.3%
SMILES	IL1B secr inh	KB-V1 cytotox	HT1080NT lethal	KB-3-1 cytotox	HT1080 IDH1KD tx
N#Cc1ccc(N2CCN(S(=O)(=O)c3ccc4c(c3)CC(=O)N4)CC2)cc1	.	i	.	?	.
CCc1ccccc1NC(=O)c1ccc(CN2CCC(Cc3ccccc3)CC2)cc1	-79.5*	i	20.6µM*	?	?
Cc1ccc(Cl)cc1N1CCN(C(=O)Cc2csc(Nc3nc(=S)[nH]c4ccccc34)n2)CC1	30.7	?	0.6%	i	9.0%
CCCn1c(CN2CCN(C(=O)OCC)CC2)nc2cc(NC(=O)CC)ccc21	44.9	?	7.31µM*	9.2µM*	5.8µM*
O=C(NCC(=O)N1CCN(c2ccccc2)CC1)c1ccc(Cl)cc1	-15.0	i	0.4%	i	8.4%
NS(=O)(=O)c1ccc(CCNC(=O)c2cccc([N+](=O)[O-])c2)cc1	35.1	i	1.7%	i	8.9%
O=C(Cc1ccc(Br)cc1)Nc1ccc2[nH]ncc2c1	-16.9	i	-1.4%	i	-17.1%
COc1ccc(-c2noc(-c3ccc(NC4CCCC4)c([N+](=O)[O-])c3)n2)cc1OC	.	?	.	i	.
CCOC(=O)c1[nH]nc(-c2cc(CC)c(O)cc2O)c1-c1cscn1	-60.6*	?	?	?	?
Cc1nn(C(C)C(=O)NCCCc2ccccc2)c(=O)c2nn(-c3ccccc3)c(C)c12 (configuration not stated)	-8.8	?	-10.2%	i	-3.9%
CN(C)N=Nc1ccc(/C=C2\C=Cc3ccccc32)cc1	.	?	.	i	.
COc1cccc(N(C(=O)c2csnn2)C(C(=O)NC2CCCC2)c2ccccc2)c1 (configuration not stated)	21.3	?	-3.9%	i	1.3%
C[C@@]12C(=O)Nc3ccc(Cl)cc3C(=O)N1[C@H]1c3cc(Cl)ccc3OC[C@@H]1[C@@H]2c1ccccc1	0.0	i	-25.9%	i	-28.3%
CC1(C)CC(=O)C2=C(C1)OC(N)=C(C#N)C2C#Cc1ccccc1 (configuration not stated)	-96.3*	i	?	i	?
Cc1cnc(NC(=O)c2nn(C)cc2[N+](=O)[O-])s1	-93.9*	?	?	?	?
O=C(NC(=S)Nc1cccc(Cl)c1N1CCCCC1)c1ccc2c(c1)OCCO2	-5.7	14.6µM*	10.6%	i	4.2%
O=c1cc(-c2ccc(O)cc2)oc2ccc3ccccc3c12	-21.7	?	?	?	?
CCCNC(=S)N1CCC(Cc2ccccc2)CC1	?	i	-1.7%	i	-4.2%
Cc1cc(Br)ccc1NC(=O)C1(S(=O)(=O)c2ccc(Cl)cc2)CC1	.	i	.	i	.
Cc1ccnc(NC(=O)c2ccc([N+](=O)[O-])o2)c1	.	i	?	?	-24.0%
Cc1ccc2c(c1)NC(=O)[C@@]1(C)[C@@H](c3ccccc3)[C@H]3COc4ccccc4[C@@H]3N1C2=O	?	i	-23.8%	i	-4.2%

High-throughput results from PubChem.
